PubChem BioAssay (EPA / NIEHS)
Several values for one entry are separate records, joined by “and”; a condition that tells them apart may be missing. Equal values may be shown once. Activity calls are given as the source filed them. How the source made its calls: active means hit-call score of the fitted dose curve at least 0.9, where 1 is the maximum; inactive means score below 0.9.

Columns and labels:
[1] = BSK_BT_PBMCCytotoxicity: PBMC Cytotoxicity Assessment in the BioMAP Diversity Plus: BT Assay (AID 2284225); settings: primary human B cells with PBMC;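 further: PBMC viability measured by Alamar Blue dye reduction fluorescence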
Procedure, shortened: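 PBMC (75,000/well) pretreated with compound 1 h, then activated with SEB and TSST-1 (20 ng/mL each final), incubated 90 h; Alamar Blue added 6 h, fluorescence read at 546/580 nm. Fitted relative to DMSO.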

[2] = read-out: Secreted IgG (sIgG), gene 3500; assay: BSK_BT_sIgG: BioMAP Diversity Plus: BT Assay for Secreted IgG (sIgG) Biomarker Activity (AID 2284226); settings: primary human B cells with PBMC
Procedure, shortened: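 Read-out: ELISA for secreted IgG after 24 h of chemical exposure in a B cell plus PBMC co-culture. Values reflect upward-direction fitting against DMSO negative controls.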

[3] = BSK_BT_Bcell_Proliferation: Viability Assessment in the BioMAP Diversity Plus: BT Assay for B cell Proliferation (AID 2284227); settings: primary human B cells with PBMC
Procedure, shortened: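 Read-out is absorbance at 560 nm from sulforhodamine B staining of total protein, reflecting relative cell numbers in a human B cell and PBMC co-culture after 72 h of chemical exposure. Values were referenced to DMSO.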

[4] = read-out: Interleukin 6 (IL6), IL6 (gene 3569); assay: BSK_BT_xIL6: BioMAP Diversity Plus: BT Assay for Interleukin 6 (IL6) Biomarker Activity (AID 2284228); settings: primary human B cells with PBMC
Procedure, shortened: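 Chemical added to human B cell/PBMC co-culture → 24 h → supernatant IL-6 by Luminex xMAP → fit vs DMSO baseline, upward direction.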

[5] = read-out: Interleukin 17A (IL17A), IL17A (gene 3605); assay: BSK_BT_xIL17A: BioMAP Diversity Plus: BT Assay for Interleukin 17A (IL17A) Biomarker Activity (AID 2284229); settings: primary human B cells with PBMC
Procedure, shortened: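 Chemicals were added to a human B cell and PBMC co-culture. After 24 h, secreted IL-17A was measured with Luminex xMAP. Curves were fitted in the positive direction, with DMSO wells as baseline.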

[6] = read-out: Tumor necrosis factor (Homo sapiens) (UniProt P01375); assay: BSK_BT_xTNFa: BioMAP Diversity Plus: BT Assay for Tumor necrosis factor alpha (TNF-alpha) Biomarker Activity (AID 2284230); settings: primary human B cells with PBMC
Procedure, shortened: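 Human primary co-culture of B cells and peripheral blood mononuclear cells; TNF-alpha in supernatant, 24 h post-dose, Luminex multiplex; DMSO = baseline.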

[7] = read-out: Vascular cell adhesion molecule 1 (VCAM1), VCAM1 (gene 7412); assay: BSK_MyoF_VCAM1: BioMAP Diversity Plus: MyoF Assay for Vascular cell adhesion molecule 1 (VCAM1) Biomarker Activity (AID 2284231); settings: primary human lung fibroblasts
Procedure, shortened: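 Steps: fibroblasts from human lung exposed to compound; biomarker quantified by ELISA at 24 h; values analysed for upward change over the DMSO baseline.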

[8] = read-out: Collagen I, COL1A1 (gene 1277); assay: BSK_MyoF_CollagenI: BioMAP Diversity Plus: MyoF Assay for Collagen I Biomarker Activity (AID 2284238); settings: primary human lung fibroblasts
Procedure, shortened: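 Multiplexed primary human lung fibroblast system; Collagen I measured by ELISA at 24 h post-dose. Increases are referenced to DMSO.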

Sequence of Tumor necrosis factor (Homo sapiens) (P01375 whole entry, looked up): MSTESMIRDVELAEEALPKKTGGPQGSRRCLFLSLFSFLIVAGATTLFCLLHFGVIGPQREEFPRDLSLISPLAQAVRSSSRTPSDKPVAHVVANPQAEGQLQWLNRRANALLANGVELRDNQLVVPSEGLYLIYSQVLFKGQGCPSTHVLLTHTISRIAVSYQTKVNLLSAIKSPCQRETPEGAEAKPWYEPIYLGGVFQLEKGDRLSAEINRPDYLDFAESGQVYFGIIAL

SMILES	outcome [1]	outcome [2]	outcome [3]	outcome [4]	outcome [5]	outcome [6]	outcome [7]	outcome [8]	AC50 [2]	AC50 [3]	AC50 [4]	AC50 [5]	AC50 [6]	AC50 [7]	AC50 [8]	AC50 [1]
COC(F)(C(F)F)C(F)(F)F (centres undefined)	inactive	inactive	inactive	inactive	inactive	inactive	inactive	inactive								
C[C@]12CC[C@H]3C(=CCc4cc(O)ccc43)[C@@H]1CCC2=O	inactive			inactive	inactive	inactive	inactive	inactive	29.1 µM (active)	26.1 µM (active)						
CC(C)(C)c1cc(CCC(=O)NCCCCCCNC(=O)CCc2cc(C(C)(C)C)c(O)c(C(C)(C)C)c2)cc(C(C)(C)C)c1O	inactive		inactive	inactive	inactive	inactive	inactive	inactive	1.98 µM (active)							
CCN(CC)c1ccc(N=Nc2ccccc2)cc1	inactive								18 µM (active)	30.3 µM (active)	20 µM (active)	20 µM (active)	31 µM (active)	20 µM (active)	20 µM (active)	
O=C1c2c(O)ccc(Nc3ccc(CCO)cc3)c2C(=O)c2c([N+](=O)[O-])ccc(O)c21				inactive	inactive	inactive			29.9 µM (active)	15.5 µM (active)				20 µM (active)	28.9 µM (active)	20 µM (active)
Cc1cnccn1	inactive		inactive	inactive	inactive	inactive	inactive	inactive	5.22 µM (active)							
O=C(Cl)C(F)(F)C(F)(F)C(F)(F)C(F)(F)C(F)(F)C(F)(F)F	inactive	inactive	inactive	inactive	inactive	inactive	inactive	inactive								
CCN(CC)c1ccc(C=O)cc1	inactive	inactive	inactive	inactive	inactive	inactive	inactive	inactive								
O=C(F)C1(F)C(F)(F)C(F)(F)C(F)(F)C(F)(F)C1(F)F	inactive	inactive	inactive	inactive	inactive	inactive	inactive	inactive								
CCN(CC)c1ccc2c(c1)Oc1cc(N(CC)CC)ccc1C21OC(=O)c2ccccc21					inactive	inactive	inactive	inactive	6.43 µM (active)	6.1 µM (active)	10 µM (active)					6.15 µM (active)
CC1=CC2C3C=CC(C3)C2C1C (centres undefined)	inactive		inactive		inactive	inactive	inactive	inactive	20 µM (active)		16.7 µM (active)					
C=C(C)C(=O)OCC(F)(F)C(F)(F)C(F)(F)C(F)F	inactive	inactive	inactive	inactive	inactive	inactive	inactive	inactive								
Cc1cc(O)c(C(C)(C)C)cc1C(C)(C)C									12.9 µM (active)	26.1 µM (active)	17.2 µM (active)	20 µM (active)	33.3 µM (active)	3.83 µM (active)	4.19 µM (active)	26.5 µM (active)
Brc1nc2ccccc2s1	inactive	inactive	inactive		inactive	inactive	inactive	inactive			0.338 µM (active)					
O=C(O)C(F)(F)C(F)(F)C(F)(F)OC(F)(C(F)(F)F)C(F)(F)F	inactive	inactive	inactive	inactive	inactive	inactive	inactive	inactive								
NS(=O)(=O)C(F)(F)C(F)(F)C(F)(F)C(F)(F)C(F)(F)C(F)(F)F	inactive	inactive	inactive	inactive	inactive	inactive	inactive	inactive								
Cc1ccc(S(=O)(=O)C(I)I)cc1									2.03 µM (active)	2.97 µM (active)	2.82 µM (active)	2.36 µM (active)	4.64 µM (active)	7.94 µM (active)	8.3 µM (active)	4.06 µM (active)

SMILES	outcome [1]	outcome [2]	outcome [3]	outcome [4]	outcome [5]	outcome [6]	outcome [7]	outcome [8]	AC50 [2]	AC50 [3]	AC50 [4]	AC50 [5]	AC50 [6]	AC50 [7]	AC50 [8]	AC50 [1]
NCC(F)(F)C(F)(F)C(F)(F)C(F)(F)C(F)(F)C(F)(F)F	inactive	inactive	inactive	inactive	inactive	inactive	inactive	inactive								
O=C(O)CCC(F)(F)C(F)(F)C(F)(F)F	inactive	inactive	inactive	inactive	inactive	inactive	inactive	inactive								
O=C1C=CC(=O)N1c1ccc(Cc2ccc(N3C(=O)C=CC3=O)cc2)cc1									2.18 µM (active)	3.64 µM (active)	3.09 µM (active)	1.99 µM (active)	4.89 µM (active)	3.05 µM (active)	2.69 µM (active)	4.43 µM (active)
O=C=Nc1cccc2c(N=C=O)cccc12	inactive		inactive	inactive	inactive	inactive	inactive	inactive	12 µM (active)							
O=C(O)C(F)(F)C(F)(F)C(F)(F)C(=O)O	inactive	inactive	inactive	inactive	inactive	inactive	inactive	inactive								
OCC(O)CC(F)(F)C(F)(F)C(F)(F)C(F)(F)C(F)(F)C(F)(F)C(F)(F)C(F)(F)F (centres undefined)	inactive	inactive	inactive	inactive	inactive	inactive	inactive	inactive								
O=C(c1ccccc1)c1ccc(O)cc1O	inactive	inactive	inactive	inactive	inactive	inactive	inactive	inactive								
FC(F)(F)C(F)(F)C(F)(F)C(F)(F)C(F)(F)C(F)(F)CC[Si](Cl)(Cl)Cl	inactive	inactive	inactive	inactive	inactive	inactive	inactive	inactive								
CC(C)CCCC(C)CCO (centres undefined)	inactive	inactive	inactive	inactive	inactive	inactive								29.9 µM (active)	31.6 µM (active)	
O=C(O)CCC(F)(F)C(F)(F)C(F)(F)C(F)(F)C(F)(F)C(F)(F)C(F)(F)F	inactive		inactive	inactive	inactive	inactive	inactive	inactive	3.33 µM (active) and 5.61 µM (active)							
CCOC(C=C(C)CCC=C(C)C)OCC	inactive	inactive	inactive	inactive	inactive	inactive								27 µM (active)	30 µM (active)	
CN(C(=O)C(F)(F)C(F)(F)C(F)(F)F)[Si](C)(C)C	inactive	inactive	inactive	inactive	inactive	inactive	inactive	inactive								
NCC(F)(F)C(F)(F)C(F)(F)C(F)(F)C(F)(F)C(F)(F)C(F)(F)C(F)(F)F	inactive	inactive	inactive	inactive	inactive	inactive	inactive	inactive								
Cc1cc(C)c(O)c(C(C)(C)C)c1	inactive	inactive	inactive	inactive	inactive	inactive								34.2 µM (active)	30.6 µM (active)	
FC(F)(F)C(F)(F)C(F)(F)CC1CO1 (centres undefined)	inactive	inactive	inactive	inactive	inactive	inactive	inactive	inactive								
Cc1ccc(O)c(-n2nc3ccccc3n2)c1	inactive	inactive	inactive	inactive	inactive	inactive	inactive	inactive								
